Measured values reported in the supplement of paper PMC12669032.

Assays:
Assay in all cases: growth AUC relative to DMSO control (median of replicates) (fraction); higher = more growth (less inhibition), active = hit call of the paper
Details in all cases: 20 µM; 24 h;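 active = AUC reduced over 20% with Padj below 0.05 in at least 2 of 3 replicates; inactive = otherwise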
Akkermansia muciniphila = tested on: Akkermansia muciniphila
In short: (§1)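 Starting at OD600 0.05, gut bacterial monocultures in mGAM were grown anaerobically at 37 °C with 20 µM compound (1% DMSO) under pierced gas-permeable seals. OD600 was read every hour for 24 h, and the lowest OD of each curve was set to 0. Area under the growth curve was normalised to the plate median of solvent-only wells, or to row and column medians on the industrial chemical plate, and the median of three biological replicates grown on separate days is given.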

Bacteroides caccae = tested on: Bacteroides caccae
In short: as §1

Bacteroides clarus = tested on: Bacteroides clarus
In short: as §1

Bacteroides dorei = tested on: Bacteroides dorei
In short: as §1

Bacteroides stercoris = tested on: Bacteroides stercoris
In short: as §1

[1] = tested on: Bacteroides thetaiotaomicron
In short: as §1

Bacteroides uniformis = tested on: Bacteroides uniformis
In short: as §1

[2] = tested on: Bifidobacterium longum subsp. longum
In short: as §1

Clostridium difficile = tested on: Clostridium difficile
In short: as §1

Collinsella aerofaciens = tested on: Collinsella aerofaciens
In short: as §1

Measured: growth AUC

C[C@@H](Oc1ccc(Oc2nc3ccc(Cl)cc3o2)cc1)C(=O)O
inactive: Akkermansia muciniphila 1.03 | Bacteroides caccae 1 | Bacteroides clarus 1.01 | Bacteroides dorei 0.924 | Bacteroides stercoris 1.09 | [1] 1.01 | Bacteroides uniformis 0.929 | [2] 1.16 | Clostridium difficile 0.905 | Collinsella aerofaciens 0.961

COP(N)(=S)Oc1ccccc1C(=O)OC(C)C (stereo not given)
inactive: Akkermansia muciniphila 1.19 | Bacteroides caccae 1.02 | Bacteroides clarus 0.981 | Bacteroides dorei 0.893 | Bacteroides stercoris 0.979 | [1] 0.998 | Bacteroides uniformis 0.999 | [2] 1.03 | Clostridium difficile 0.993 | Collinsella aerofaciens 0.993

CCc1nn(C)c(C(=O)NCc2ccc(Oc3ccc(C)cc3)cc2)c1Cl
inactive: Akkermansia muciniphila 0.877 | Bacteroides caccae 0.935 | Bacteroides clarus 0.932 | Bacteroides dorei 0.974 | Bacteroides stercoris 0.633 | [1] 0.967 | Bacteroides uniformis 0.984 | [2] 0.81 | Clostridium difficile 1.04 | Collinsella aerofaciens 0.952

CCOP(=O)(SC(C)CC)SC(C)CC (stereo not given)
inactive: Akkermansia muciniphila 0.94 | Bacteroides caccae 1.01 | Bacteroides clarus 0.962 | Bacteroides dorei 1.02 | Bacteroides stercoris 0.949 | [1] 0.993 | Bacteroides uniformis 0.981 | [2] 0.97 | Clostridium difficile 0.982 | Collinsella aerofaciens 0.933

COC(=O)c1ccccc1S(=O)(=O)NC(=O)Nc1nc(C)cc(C)n1
inactive: Akkermansia muciniphila 1.07 | Bacteroides caccae 0.962 | Bacteroides clarus 0.988 | Bacteroides dorei 0.968 | Bacteroides stercoris 0.859 | [1] 0.979 | Bacteroides uniformis 1.02 | [2] 1.1 | Clostridium difficile 1 | Collinsella aerofaciens 0.949

CC(C)(C)N(NC(=O)c1ccc(Cl)cc1)C(=O)c1ccccc1
inactive: Akkermansia muciniphila 0.852 | Bacteroides caccae 0.973 | Bacteroides clarus 0.986 | Bacteroides dorei 0.983 | Bacteroides stercoris 1.02 | [1] 0.939 | Bacteroides uniformis 1.01 | [2] 1.04 | Clostridium difficile 1.11 | Collinsella aerofaciens 1.02

O=[N+]([O-])NC1=NCOCN1Cc1cnc(Cl)s1
inactive: Akkermansia muciniphila 1.23 | Bacteroides caccae 0.994 | Bacteroides clarus 1.04 | Bacteroides dorei 1.01 | Bacteroides stercoris 1.19 | [1] 0.979 | Bacteroides uniformis 0.964 | [2] 0.917 | Clostridium difficile 0.999 | Collinsella aerofaciens 0.971

CCCCOC(=O)[C@@H](C)Oc1ccc(Oc2ccc(C#N)cc2F)cc1
inactive: Akkermansia muciniphila 1.1 | Bacteroides caccae 0.973 | Bacteroides clarus 1 | Bacteroides dorei 0.969 | Bacteroides stercoris 0.973 | [1] 0.954 | Bacteroides uniformis 0.975 | [2] 0.984 | Clostridium difficile 0.981 | Collinsella aerofaciens 0.984

C=CC(N)=O
inactive: Akkermansia muciniphila 1.01 | Bacteroides caccae 0.985 | Bacteroides clarus 1 | Bacteroides dorei 0.963 | Bacteroides stercoris 0.983 | [1] 0.99 | Bacteroides uniformis 1.01 | [2] 0.875 | Clostridium difficile 1.01 | Collinsella aerofaciens 1.01

CNC(=O)c1cc(C#N)cc(C)c1NC(=O)c1cc(Br)nn1-c1ncccc1Cl
inactive: Akkermansia muciniphila 0.947 | Bacteroides caccae 1.04 | Bacteroides clarus 0.977 | Bacteroides dorei 1.01 | Bacteroides stercoris 0.933 | [1] 0.982 | Bacteroides uniformis 0.995 | [2] 0.999 | Clostridium difficile 1 | Collinsella aerofaciens 0.981

CC1(C)OC(c2ccco2)CN1C(=O)C(Cl)Cl (stereo not given)
inactive: Akkermansia muciniphila 0.918 | Bacteroides caccae 1 | Bacteroides clarus 0.942 | Bacteroides dorei 1 | Bacteroides stercoris 1.03 | [1] 0.992 | Bacteroides uniformis 1.02 | [2] 1.03 | Clostridium difficile 0.956 | Collinsella aerofaciens 1.02

CN(C)C(=O)C(c1ccccc1)c1ccccc1
inactive: Akkermansia muciniphila 0.89 | Bacteroides caccae 1.03 | Bacteroides clarus 0.963 | Bacteroides dorei 1.05 | Bacteroides stercoris 0.957 | [1] 0.992 | Bacteroides uniformis 1.05 | [2] 0.947 | Clostridium difficile 1.03 | Collinsella aerofaciens 1.01

CCN(CC)c1c([N+](=O)[O-])cc(C(F)(F)F)c(N)c1[N+](=O)[O-]
inactive: Akkermansia muciniphila 0.987 | Bacteroides caccae 0.94 | Bacteroides clarus 0.977 | Bacteroides dorei 0.956 | Bacteroides stercoris 1.09 | [1] 0.88 | Bacteroides uniformis 0.972 | [2] 0.913 | Clostridium difficile 1 | Collinsella aerofaciens 1
